Bioassay records from PubChem BioAssay.
DSG3 Ab inh – inhibitors of pemphigus antibody binding to human desmoglein-3; DSG3-coupled beads, scFv-anti-DSG3-GFP binding, flow cytometry; stronger effect = lower value; binding (percent of control), % at 10 µM; 310,000 tested, 0.48% active; AID 588358;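 active means binding more than 3 SD below its plate's average and above zero; inconclusive means below that plate limit but binding exactly zero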;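 further: hits lower antibody fragment binding to DSG3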
GRK2 aptamer HTS – blocks RNA aptamer binding to human GRK2; P25098; bead flow cytometry, FAM-aptamer displacement from GRK2; inhibition of aptamer binding, % at 10 µM; 330,000 tested, 0.59% active; AID 488847;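 active means inhibition of aptamer binding above 40%, roughly 3 SD of noise, on plates passing a quality check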;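 further: median bead fluorescence of bound FAM aptamer so fluorescent compounds give negative values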
VLA-4 inh – inhibition in a human VLA-4 binding assay | P13612 | VLA-4 expressing cells, ligand binding flow cytometry | inhibition, % (about 7 µM as worked out from the volumes in the protocol) | 330,000 tested, 0.2% active; in the data active means inhibition above about 50%
PREPL inhibitor – inhibits the human prolyl oligopeptidase-like enzyme. Q4J6C6. recombinant PREPL, fluorescence polarization activity-based probe. inhibition, % at 5.96 µM. 320,000 tested, 0.68% active. AID 2751; in the data active means inhibition above about 43%;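 further: 0% = enzyme with DMSO and 100% = wells lacking enzyme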
JMJD2C inh – inhibitors of human GASC-1 (JMJD2C) demethylase | Q9H3R0 | GST-JMJD2C(1-420) H3K9me3 demethylation, DELFIA europium | inhibition, % at 2.35 µM | 330,000 tested, 0.069% active | AID 2099;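 active means more than half of a compound's replicate wells show inhibition beyond 50%, single wells judged on their own value; inconclusive means some, but no more than half, of replicates pass 50% inhibition; inactive means no replicate passes 50% inhibition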;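 further: signal counts dimethyl H3K9 product captured on neutravidin plate; 0% = median of DMSO wells and 100% = 0.3 times that DMSO median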
Target sequence (Q9H3R0 1-420 limits assumed): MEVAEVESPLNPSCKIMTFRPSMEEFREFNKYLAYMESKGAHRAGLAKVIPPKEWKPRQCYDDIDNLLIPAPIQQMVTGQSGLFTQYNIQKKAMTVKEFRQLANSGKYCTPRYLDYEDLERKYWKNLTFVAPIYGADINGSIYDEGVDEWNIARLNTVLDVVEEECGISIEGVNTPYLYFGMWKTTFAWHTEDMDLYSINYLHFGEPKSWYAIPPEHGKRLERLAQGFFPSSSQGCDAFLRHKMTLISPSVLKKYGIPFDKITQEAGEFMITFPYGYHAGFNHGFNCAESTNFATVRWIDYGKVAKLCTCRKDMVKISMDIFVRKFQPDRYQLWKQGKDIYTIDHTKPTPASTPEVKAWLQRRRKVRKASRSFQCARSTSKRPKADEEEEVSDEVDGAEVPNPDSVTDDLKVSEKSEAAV
Starred values were filed as active, the others as inactive; i = inactive; ? = inconclusive; . = no result given. Most compounds without a hit are left out; they make up all but 1.6% or so of the library.

SMILES	DSG3 Ab inh	GRK2 aptamer HTS	VLA-4 inh	PREPL inhibitor	JMJD2C inh
Cn1c(COc2ccccc2)nnc1SCC(=O)NNC(=O)C1CCCCC1	117	2	4	14	-1
O=C(/C=C/c1ccccc1)c1ccc2c(c1)OCO2	.	1	7	-10	11
C=CCC[C@@H](Cc1ccc(F)cc1)C(=O)OC[C@H](C)NC(=O)[C@@H](CC=C)CC(=O)N[C@@H](CO)Cc1ccccc1	106	83*	14	13	2
Oc1ccccc1-c1nnc(COc2ccc(Cl)cc2Cl)o1	66*	1	-2	14	3
O=C(CN1CCN(c2nc(-c3ccccc3)cs2)CC1)Nc1ccc2c(c1)OCO2	101	1	-6	48*	-2
Nc1nc(N)nc(-c2ccccc2-c2nc(N)nc(N)n2)n1	74*	0	17	5	5
O=C(Cc1cccs1)NCc1cccs1	99	0	2	4	4
O=[N+]([O-])c1cc([N+](=O)[O-])c(Oc2cncc(Cl)c2)cc1NC1CCCCCCC1	97	3	-2	-6	?
CSCC[C@H](NC(=O)CCNC(C)=O)c1nc2ccccc2[nH]1	115	0	3	3	63
C[C@H](CO)N1C[C@H](C)[C@@H](CN(C)Cc2ccc3c(c2)OCO3)Oc2ccc(NC(=O)Cn3cnnn3)cc2C1=O	101	0	6	21	61*
O=C(Cc1ccccc1[N+](=O)[O-])NCC(O)c1ccc2c(c1)OCO2 (stereo not drawn)	101	.	.	.	.
COc1cc(/C=C2\NC(=S)N(C)C2=O)ccc1OCc1cccc(F)c1	104	2	-18	8	-12
CC(=O)/C=N/Nc1ccccc1	102	0	-2	0	8
CC(=O)NC(CCS(C)(=O)=O)C(=O)Nc1nc(C)cs1 (stereo not drawn)	81*	0	1	-2	5
COCCSc1nnc(NC(=O)c2ccc(OC)c([N+](=O)[O-])c2)s1	99	3	29	10	-5
O=C(Oc1ccc(OC(=O)N2CCCCC2)cc1)c1ccccc1	68*	0	-1	7	24
Cc1cc(C(=O)COc2cc(F)ccc2[N+](=O)[O-])c(C)n1CC1CCCO1 (stereo not drawn)	.	0	10	4	7
CC(C)CNC(=O)c1ccccc1NC(=O)CN(c1ccccc1)S(=O)(=O)N(C)C	54*	0	5	-7	-9
Cc1nc2cc(NC(=O)N3CCN(c4ccccn4)CC3)ccc2o1	85	0	-10	-5	3
O=C(CSc1nc(-c2ccccc2)cc(=O)[nH]1)NCc1ccc2c(c1)OCO2	68*	2	4	-2	37
CN1C(C(=O)NCc2cccc(Br)c2)CC2Cn3c(nc4cc5ccccc5cc43)C21 (stereo not drawn)	91*	.	.	-49	-6
Cc1cccc(N=Cc2cc3c(cc2[N+](=O)[O-])OCO3)c1	.	3	-3	8	3
CC(=O)N1CCc2cc(S(=O)(=O)NC(CC(C)C)C(=O)N3CCn4c3nc3ccccc34)ccc21 (stereo not drawn)	105	1	2	-8	11
O=C(O)CC1=C(Nc2ccccc2)C(=O)N(c2ccccc2)C1c1ccc(Br)cc1 (stereo not drawn)	106	2	-8	8	7
O=C1COc2ccc(C(=O)COC(=O)CCSc3ccccc3)cc2N1	73*	0	5	1	60
SMILES	DSG3 Ab inh	GRK2 aptamer HTS	VLA-4 inh	PREPL inhibitor	JMJD2C inh
Cc1snc(S(=O)(=O)/C(C#N)=N/Nc2cccc(C(F)(F)F)c2)c1C#N	74*	0	16	4	10
Nc1c(C(=O)NCc2ccc3c(c2)OCO3)nnn1-c1ccc(OC(F)(F)F)cc1	103	0	5	8	5
CC1(C)CCCN(C(=O)c2ccc3c(c2NCCO)C(=O)c2ccccc2C3=O)C1	92	2	-10	53*	2
Cc1ccc(NC(=O)CCCN2C(=O)/C(=C/C=C/c3ccccc3)SC2=S)cc1	85*	6	-21	5	10
CC12CCC(=O)N1C(C(=O)Nc1nnc(SCc3ccccc3F)s1)CS2 (stereo not drawn)	112	0	-7	10	4
O=C1[C@H]2[C@@H](c3ccc(F)cc3)N3C(=O)N(c4cccc(Br)c4)C(=O)[C@@]3(Cc3ccc(Cl)cc3)[C@H]2C(=O)N1C1CCCCC1	-6.5*	0	-14	8	-14
CCCCCn1c(=O)[nH]c2c(c1=O)CCC2	-1.0*	2	-21	1	-1
Cc1ccc(C)c(N(C(=O)c2csnn2)C(C(=O)NC2CCCC2)c2cccnc2)c1 (stereo not drawn)	108	0	5	2	71*
CCOC(=O)Nc1cc(C)c(Cl)cc1OC	104	1	5	-2	51*
CCCCOc1ccc(C(C)NC(=O)CCS(=O)(=O)Cc2ccc(Cl)cc2)cc1 (stereo not drawn)	105	0	-5	-4	6
CCCCCC(=O)Nc1nnc(CCc2ccccc2)s1	99	.	10	11	-8
C#CCOCCOCCOCCNc1nc(N2CCN(C(=O)CCCCCCCCCCNC(=O)[C@H](CCCCN)n3cc(C[C@@H](C)CC)nn3)CC2)nc(N2CCN(C(=O)CCCCCCCCCCNC(=O)[C@H](CCCCN)n3cc(C[C@@H](C)CC)nn3)CC2)n1	126	0	34	46*	-14
N#CCCn1cc(/C=C2\NC(=S)N(c3ccccc3)C2=O)c(-c2ccc(F)cc2)n1	1.1*	0	2	-1	-1
CCc1ccc(CCC(=O)Nc2sc3c(c2C#N)CCCC3)o1	101	3	19	16	51*
Cc1cc(Cl)ccc1OC(C)C(=O)NN1C(=O)c2ccccc2C1=O (stereo not drawn)	110	1	9	-30	5
CN(C)CCN(C(=O)/C=C/c1cccs1)c1nc2ccc(F)cc2s1	95	2	12	15	50*
COCCSc1nnc(NC(=O)CS(=O)(=O)c2ccc(C)cc2)s1	98	0	-1	6	-18
COc1ccc(NC(=S)Nc2nc(CC(=O)Nc3ccccc3OC)cs2)cc1	109	2	5	2	6
Cc1nn(-c2cccc(C(F)(F)F)c2)c(=O)c2ccccc12	94*	1	-26	-2	1
NC(=O)c1ccsc1NC(=O)COC(=O)c1cnccn1	80*	1	15	20	-15
C#CCOCCOCCOCCNc1nc(N2CCN(C(=O)[C@H](CCCCN)n3cc(CCCC)nn3)CC2)nc(N2CCN(C(=O)[C@H](Cc3ccc(O)cc3)n3cc(CCO)nn3)CC2)n1	104	47*	3	-26	1
CCOC(=O)CCCN1CC(O)=C(c2nc(-c3ccc(Cl)cc3)cs2)C1=N	96*	0	8	23	.
O=C(NCCCN1CCOCC1)C(=O)NCc1ccc(Cl)cc1	104	1	-4	8	-17
CC(=O)c1ccc(N/N=C(/C(N)=O)C2=NC(C)(C)Cc3ccccc32)cc1	118	0	-24	12	4
CN(Cc1ccc(F)cc1)C(=O)c1cccc(OCc2ccccc2)c1	99	1	-7	7	9
SMILES	DSG3 Ab inh	GRK2 aptamer HTS	VLA-4 inh	PREPL inhibitor	JMJD2C inh
COC(=O)[C@H](Cc1ccccc1)NC(=O)N1CCN(Cc2ccccc2)CC1	98	0	6	-4	1
C1CCC(c2nn3c(-c4n[nH]c5c4CCC5)nnc3s2)CC1	97	5	5	0	-2
O=C1CC(C(=O)O)C(c2ccccc2)c2ccccc21 (stereo not drawn)	91	.	.	.	.
O=C(N/N=C/c1ccc(F)cc1)c1cc(-c2ccco2)nc2ccccc12	28*	22	-3	7	-1
N#CCC(=O)Nc1ccc(C(=O)OCC(=O)N2CCCC2=O)cc1	101	1	-4	3	0
Cc1ccccc1-c1nnn(Cc2ccc(F)cc2Cl)n1	109	0	6	0	-7
